Sampled rows, rich in hits. Any-hit rate of the full collection: about 1.2%.
RGS4-Gao reg = human RGS4-Galphao interaction regulation; 0.33% of 220,000 active; binding response (% of control), % at 10 µM; P09471; AID 1415; Multiplexed bead flow cytometry, RGS4-Galphao binding; actives lie on both sides; in the data active = binding response below about 49% or above about 150%; inactive = in between;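 note: fluorescent Galphao activated with aluminum fluoride binding bead-coupled RGS4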
Target sequence (P09471 whole entry, looked up): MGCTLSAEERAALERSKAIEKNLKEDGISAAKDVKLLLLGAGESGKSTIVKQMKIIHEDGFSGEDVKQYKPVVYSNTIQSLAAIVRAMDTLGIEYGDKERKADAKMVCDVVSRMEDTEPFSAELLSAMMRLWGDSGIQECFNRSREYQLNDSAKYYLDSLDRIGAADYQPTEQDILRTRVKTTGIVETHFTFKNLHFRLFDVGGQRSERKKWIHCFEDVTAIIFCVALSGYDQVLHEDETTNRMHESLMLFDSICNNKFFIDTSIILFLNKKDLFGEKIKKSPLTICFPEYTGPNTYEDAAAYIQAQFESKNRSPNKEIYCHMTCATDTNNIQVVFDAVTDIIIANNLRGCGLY
Avidin bead fluor = avidin bead compound fluorescence profile | AID 1775 | Avidin beads, compound fluorescence 488/530 nm, flow cytometry; hits give high values | 0.38% of 220,000 active | fluorescence (KMESF) at 10 µM; in the data active = fluorescence above about 47
GSH bead fluor = compound fluoresces at 488/530 nm on GSH beads. 0.25% of 190,000 active. fluorescence (KMESF) at 10 µM. AID 1776. GSH beads flow cytometry, compound fluorescence 488/530 nm; hits give high values; in the data active = fluorescence above about 89;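 note: glutathione beads carrying GST-tagged Bcl family fusion proteins plus one bare bead set; values are compound well signal with DMSO vehicle wells as background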
RGS8-Gao reg = regulators of human RGS8-Galphao interaction; P09471; multiplexed bead flow cytometry, RGS8-Galphao binding; actives lie on both sides; response (percent of control binding), % at 10 µM; 0.34% of 220,000 active; in the data active = response below about 60% or above about 140%; inactive = in between;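 note: Galphao activated as the GDP aluminium fluoride complex binding bead-coupled RGS8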
RGS7-Gao = human RGS7-Galphao interaction regulation; Multiplexed bead flow cytometry, RGS7-Galphao binding; actives lie on both sides; 0.35% of 220,000 active; P09471; binding response (% of control), % at 10 µM; in the data active = binding response below about 49% or above about 150%; inconclusive = no clear call, values can overlap the other calls; inactive = in between;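 note: fluorescent Galphao held in activated GDP-AlF4 state binding bead-coupled RGS7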
RGS16-Gao HTS = modulates binding between human RGS16 and Galphao. bead-based flow cytometry RGS16-Galphao binding, fluorescence; actives lie on both sides. binding response (% of control), % at 10 µM. 0.38% of 220,000 active. AID 1441; call rule not given here;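 note: Galphao activated by GDP with aluminum fluoride before binding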
* hit, by the source's call; i = inactive; u = inconclusive; x = no result shown; + = active, no number; [ ] = another dose, or the depositor's remark.

SMILES	RGS4-Gao reg	Avidin bead fluor	GSH bead fluor	RGS8-Gao reg	RGS7-Gao	RGS16-Gao HTS
O=C(/C=C/c1cc([N+](=O)[O-])ccc1OC(F)F)NCc1ccc(F)cc1	100	7	265*	101	97	105
O=C(COc1ncnc2ccccc12)N1CCN(S(=O)(=O)c2ccc(Cl)cc2)CC1	98	9	264*	100	102	102
CN(C)S(=O)(=O)c1cccc(NC(=O)COC(=O)CCOc2ccccc2)c1	120	88*	13	97	u	101
Cc1ccc(NC(=S)N2CCOCC2)c(C)c1	105	44	17	103	110	107
CC(C)Nc1ccc(Cl)cc1[N+](=O)[O-]	103	6	x	101	u	104
COc1ccc2nc(SCC(=O)Nc3ccccc3C)[nH]c2c1	99	64*	19	99	110	99
Cc1nn(CC(=O)N2CCc3ccccc3C2)c(C)c1[N+](=O)[O-]	99	11	10	100	98	106
Cc1c(C(=O)NCCSCc2cccc(C(F)(F)F)c2)cnn1-c1ccc(Cl)cc1	106	6	x	104	u	102
Cc1noc(C)c1CSc1ncnc2sc3c(c12)CCCCC3	96	6	21	97	96	96
Cc1cccc(N(CC(=O)N/N=C/c2cc([N+](=O)[O-])ccc2Cl)S(C)(=O)=O)c1C	102	49*	8	100	105	100
COCCn1c(N)c(N(Cc2ccccc2)C(=O)Cc2c(Cl)cccc2Cl)c(=O)[nH]c1=O	100	6	15	100	101	99
CCCOC(=O)c1ccc(NC(=O)C2C3C=CC(O3)C2C(=O)O)cc1 (stereo not given)	116	4	244*	119	110	179
CC(C)N1CCC(=NNC(=O)c2ccc(Br)o2)CC1	97	8	34	98	97	92
CC1NC(=O)NC1CCCCC(=O)O (stereo not given)	102	4	243*	95	102	55
COc1ccc(NC(=O)CCNS(=O)(=O)c2ccc(Br)s2)cc1	102	16	21	102	102	101
Cc1ccc(OCC(=O)N2CCCc3ccccc32)cc1	108	7	140*	105	110	111
CCOc1ccccc1OCCCC(=O)N1CCN(S(=O)(=O)c2ccc(C)cc2)CC1	108	9	256*	107	108	116
O=C(C1CCN(S(=O)(=O)c2cccnc2)CC1)N1CCN(C2CCCC2)CC1	106	71*	29	102	120	111
CCC1(CC)C(=O)N(C)C(=O)NC1=Nc1ccccc1	104	9	273*	99	103	100
CN(C)S(=O)(=O)c1cccc(C(=O)OCC(=O)Nc2sccc2C#N)c1	-59*	-4	33	21*	-17*	-63*
COc1ccc(/C(C)=N/N=C2/NC(=O)CC(C(=O)O)S2)cc1F (stereo not given)	103	8	x	103	u	104
O=C(CN1C(=O)NC2(CCCCCC2)C1=O)N1CCN(S(=O)(=O)c2ccc(Cl)cc2)CC1	99	49*	22	94	107	91
O=C(c1cc(=O)[nH]c2ccccc12)N1CCN(c2ccccc2)CC1	96	6	x	98	u	106
O=[N+]([O-])c1cc(C(F)(F)F)cc([N+](=O)[O-])c1NCCNC(=S)Nc1ccc(Cl)c(Cl)c1	107	5	x	103	u	104
CCOC(=O)C1=C(C)NC(SC)=NC1c1ccc(OC)cc1 (stereo not given)	107	4	111*	103	106	110
SMILES	RGS4-Gao reg	Avidin bead fluor	GSH bead fluor	RGS8-Gao reg	RGS7-Gao	RGS16-Gao HTS
O=C1c2ccccc2S(=O)(=O)c2cc(C(=O)N(c3ccccn3)c3ccccn3)ccc21	99	8	11	101	103	99
CCCc1cc(=O)[nH]c(SCC(=O)c2[nH]c(C)c(C(=O)OCC)c2C)n1	105	6	13	111	101	131
Cc1ccc2c(CC(=O)O)coc2c1	103	15	24	102	106	106
O=C(CCCOc1ccc(Cl)cc1Cl)N1CCCc2ccccc21	88	4	250*	100	96	18
COc1ccc(N2C(=O)CSC23C(=O)Nc2ccccc23)cc1 (stereo not given)	99	7	100*	101	101	102
CC(C)Sc1nc2c([nH]c3ccccc32)c(=O)n1C	104	57*	11	102	118	111
Cc1ccc(S(=O)(=O)Nc2ccccn2)cc1[N+](=O)[O-]	97	10	12	101	u	98
CC(=O)Nc1nc(COc2ccccc2)cs1	101	7	20	97	99	96
COc1ccc(CC(=O)N2CCN(S(=O)(=O)c3cccs3)CC2)cc1OC	107	8	x	102	u	109
O=C(Nc1cccnc1)c1ccc(Cl)c(S(=O)(=O)N2CCc3ccccc32)c1	101	62*	10	102	121	108
COc1cccc(NC(=O)CSc2ncnc3c2cnn3Cc2ccccc2)c1	102	12	33	101	96	101
Cc1ccc(-c2nn(CC(=O)NCc3cc(-c4nn(C)c(=O)c5ccccc45)ccc3C)c(=O)c3ccccc23)cc1	+[activator]	487*	25	209*[activator]	+[activator]	i
CCN1C(=O)C2(SC(NC(C)=O)=NN2C(C)=O)c2cc(C)cc(C)c21 (stereo not given)	75	6	5	76	77	8
COc1ccc(/C=C/C(=O)c2ccccc2)cc1COc1ccccc1F	104	90*	11	99	126	107
CCC(C)(NC(=O)c1ccc2c(c1)OCO2)C(=O)NC1CCCCC1 (stereo not given)	98	10	20	99	105	97
Cc1cccc(Cn2c(=O)c3c(nc4n3CCN4Cc3ccco3)n(C)c2=O)c1	101	56*	23	102	110	102
CC(OC(=O)Cc1coc2ccc3ccccc3c12)C(=O)NC(N)=O (stereo not given)	99	8	x	98	u	100
Cc1c(N=Cc2c(O)n(Cc3ccco3)c(=O)c3ccccc23)c(=O)n(-c2ccccc2)n1C	99	4	136*	101	100	102
COc1ccccc1C1C(C(=O)NCc2ccccc2)=C(C)Nc2ncnn21 (stereo not given)	100	6	49	100	98	98
C=CCNC(=O)c1onc(CSc2cccc(C)c2)c1C(=O)O	102	10	37	104	100	102
COc1cc(C(=O)NCCc2c[nH]c3ccccc23)ccc1OCc1c(C)noc1C	107	11	9	104	101	108
CC(C)CCN1CC(C(=O)NCCC2=CCCCC2)CC1=O (stereo not given)	101	6	14	104	99	103
CCCCCCc1cc2cc(-c3nnc(-c4cc(OC)c(OC)c(OC)c4)o3)c(=O)oc2cc1O	100	7	113*	98	99	98
